Measurements from the supplement of paper PMC13380429.

The molecules below were run on Vero E6 infected with SARS-CoV-2 (assay: morphology score (similarity to uninfected cells); higher = more like uninfected cells). Conditions: 24 h.

Row | Structure (SMILES) | morphology score
1 | CCCOC(=O)c1ccc(O)cc1 [propyl 4-hydroxybenzoate] (10 µM) | -0.0462
2 | N#Cc1ccc(NCCNCC(=O)N2CCC[C@H]2C#N)nc1 (10 µM) | -0.0945
3 | O=C1c2cc(Cl)ccc2OC2CCON12 (configuration not stated) [seclazone] (10 µM) | 0.0763
4 | CCCOc1ccc(S(=O)(=O)N2CCN(CCO)CC2)cc1-c1nc2c(CCC)cn(CC)c2c(=O)[nH]1 [mirodenafil] (10 µM) | 0.127
5 | CC1(C)[C@@H](OC(=O)CCC(=O)O)CC[C@]2(C)[C@H]3C(=O)C=C4[C@@H]5C[C@@](C)(C(=O)O)CC[C@]5(C)CC[C@@]4(C)[C@]3(C)CC[C@@H]12 (10 µM) | 0.0746
6 | CC(C)(Cc1c[nH]c2ccc(Cl)cc12)NCCOc1ccccc1OCC1CC1 (0.833333 µM) | 0.193
7 | O[C@@H]1CCCC[C@H]1N1CCC(c2ccccc2)CC1 (racemic) [vesamicol] (10 µM) | 0.23

What follows are molecules tested on Vero E6 infected with SARS-CoV-2 (assay: SARS-CoV-2 infection rate relative to infected DMSO; higher = more infection, active = 60 or less). Conditions: 24 h.

Row | Structure (SMILES) | SARS-CoV-2 infection rate
8 | CN1CCN(c2cccc3[nH]c(=O)oc23)CC1 [pardoprunox] (10 µM) | 103% (inactive)
9 | O=C1CC[C@@H](C(=O)N2CSC[C@H]2C(=O)O)N1 [pidotimod] (10 µM) | 116% (inactive)
10 | C[Se]C[C@H](N)C(=O)O [Se-methylselenocysteine] (10 µM) | 102% (inactive)
11 | CC[C@]12CCCN3CCc4c(n(c5ccccc45)[C@@](O)(C(=O)OC)C1)[C@@H]32 [vincamine] (10 µM) | 99% (inactive)
12 | O=C(O)c1ccc(/C=C2\SC(=S)N(c3cccc(C(F)(F)F)c3)C2=O)cc1 (10 µM) | 108% (inactive)
13 | Nc1cc2c3ccccc3ccc2c2ccccc12 [6-aminochrysene] (10 µM) | 101% (inactive)
14 | CCN(c1ccccc1)c1cc(=NC)n(C)c(C)n1 (10 µM) | 94% (inactive)
15 | C=CCN1CC[C@]23c4c5ccc(O)c4O[C@H]2C(=O)CC[C@@]3(O)[C@H]1C5 (10 µM) | 114% (inactive)
16 | CC(=O)N1CCC[C@H]1C(=O)N[C@@H](Cc1cnc[nH]1)C(=O)N[C@@H](CO)C(=O)N[C@@H](CS)C(=O)N[C@@H](CC(N)=O)C(N)=O (10 µM) | 93% (inactive)
17 | CN(C)CC/C=C1/c2ccccc2Sc2ccc(Cl)cc21 [chlorprothixene] (10 µM) | 68.5% (inactive)
18 | COC(=O)Nc1ccc(-c2nc(N3CCOCC3)c3cnn(C4CCN(Cc5cccnc5)CC4)c3n2)cc1 (10 µM) | 104% (inactive)
19 | CCS(=O)(=O)N(Cc1cccnc1)c1cccc(-c2ccc(C#N)cc2)c1 (10 µM) | 87% (inactive)
20 | CC12CCC(C(Br)C1=O)C2(C)C (configuration not stated) [3-bromocamphor] (10 µM) | 106% (inactive)
21 | O=C(O)CNC(=O)c1c(O)c2ccccc2n(Cc2ccccc2)c1=O (10 µM) | 102% (inactive)
22 | Nc1ccc(F)cc1NC(=O)c1ccc(CNC(=O)/C=C/c2cccnc2)cc1 [chidamide] (0.833333 µM) | 107% (inactive)
23 | O=c1cc(-c2ccccc2)oc2cc(O)c(O)c(O)c12 [baicalein] (10 µM) | 85% (inactive)
24 | CCCCC(=O)O[C@]1(C(=O)CO)CC[C@H]2[C@@H]3CCC4=CC(=O)CC[C@]4(C)[C@H]3[C@@H](O)C[C@@]21C [hydrocortisone-valerate] (10 µM) | 107% (inactive)
25 | Nc1ccc(S(=O)(=O)Nc2ccnn2-c2ccccc2)cc1 [sulfaphenazole] (10 µM) | 99.5% (inactive)
26 | CN(C)CCNc1nc2cc(O)ccc2c2c1C(=O)c1ccccc1-2 (10 µM) | 106% (inactive)
27 | Oc1c(Cl)cc(Cl)cc1Sc1cc(Cl)cc(Cl)c1O [bithionol] (10 µM) | 106% (inactive)

Row | Structure (SMILES) | SARS-CoV-2 infection rate
28 | CN1CCN(CCCN2c3ccccc3Sc3ccc(Cl)cc32)CC1 [prochlorperazine] (10 µM) | 27.5% (active)
29 | O=C(O)C1=C[C@@H](O)[C@@H](O)[C@H](O)C1 [shikimic-acid] (10 µM) | 108% (inactive)
30 | N#C[C@@H]1C[C@@H]2C[C@@H]2N1C(=O)[C@@H](N)C12CC3CC(CC(O)(C3)C1)C2 (10 µM) | 105% (inactive)
31 | CCCn1c(=O)[nH]c(=O)c2nc[nH]c21 [enprofylline] (10 µM) | 94% (inactive)
32 | Nc1cc(C(F)(F)F)c(-c2cc(N3CCOCC3)nc(N3CCOCC3)n2)cn1 [buparlisib] (10 µM) | 103% (inactive)
33 | COc1nc(N)nc2c1ncn2[C@@H]1O[C@H](CO)[C@@H](O)[C@@H]1O [nelarabine] (10 µM) | 109% (inactive)
34 | CC[C@H]1OC(=O)[C@H](C)C(=O)[C@H](C)[C@@H](O[C@@H]2O[C@H](C)C[C@H](N(C)C)[C@H]2O)[C@](C)(OC)C[C@@H](C)C(=O)[C@H](C)[C@H]2N(CCCCn3cnc(-c4cccnc4)c3)C(=O)O[C@]12C [telithromycin] (10 µM) | 118% (inactive)
35 | CC1(C)CCC(C)(C)c2cc(Cn3cccn3)c(/C=C/c3ccc(C(=O)O)cc3)cc21 [palovarotene] (10 µM) | 108% (inactive)
36 | Cc1c(C)c2c(c(C)c1OC(=O)CCC(=O)O)CC[C@@](C)(CCC[C@H](C)CCC[C@H](C)CCCC(C)C)O2 [D-alpha-tocopheryl-succinate] (10 µM) | 101% (inactive)
37 | O=C(CO)[C@@H](O)[C@@H](O)[C@H](O)CO [tagatose] (10 µM) | 108% (inactive)
38 | CCCCN1CCCC1CNC(=O)c1cc(C#N)c2ccccc2c1OC (configuration not stated) [nafadotride] (10 µM) | 89% (inactive)
39 | CN1CCOC(c2ccccc2)c2ccccc2C1 (configuration not stated) [nefopam] (10 µM) | 108% (inactive)
40 | Cc1onc(-c2ccccc2)c1C(=O)N[C@@H]1C(=O)N2[C@@H]1SC(C)(C)[C@@H]2C(=O)O [oxacillin] (10 µM) | 110% (inactive)
41 | CCCOC(=O)c1ccc(O)cc1 [propyl 4-hydroxybenzoate] (10 µM) | 111% (inactive)
42 | N#Cc1ccc(NCCNCC(=O)N2CCC[C@H]2C#N)nc1 (10 µM) | 114% (inactive)
43 | O=C1c2cc(Cl)ccc2OC2CCON12 (configuration not stated) [seclazone] (10 µM) | 102% (inactive)
44 | CCCOc1ccc(S(=O)(=O)N2CCN(CCO)CC2)cc1-c1nc2c(CCC)cn(CC)c2c(=O)[nH]1 [mirodenafil] (10 µM) | 95.5% (inactive)
45 | CC1(C)[C@@H](OC(=O)CCC(=O)O)CC[C@]2(C)[C@H]3C(=O)C=C4[C@@H]5C[C@@](C)(C(=O)O)CC[C@]5(C)CC[C@@]4(C)[C@]3(C)CC[C@@H]12 (10 µM) | 106% (inactive)
46 | CC(C)(Cc1c[nH]c2ccc(Cl)cc12)NCCOc1ccccc1OCC1CC1 (0.833333 µM) | 110% (inactive)
47 | O[C@@H]1CCCC[C@H]1N1CCC(c2ccccc2)CC1 (racemic) [vesamicol] (10 µM) | 98.5% (inactive)
